Measured values published in PubChem BioAssay.
Activity calls are given as the source filed them.

Legend:
[1] = small molecules captured by biotinylated probe aFSTL3 – biochemical, small-molecule microarray, fluorescence 635/667, stem cell growth factor project, primary screen (AID 1064); conditions: higher = more signal;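 note: measures binding of the biotinylated anti-FSTL3 antibody to printed compounds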
[2] = binders from COS7 lysate, DM2A8 probe, primary screen, torsin A project, cell lysate, small-molecule microarray, fluorescence 635/667 (AID 1065); conditions: higher = more signal, COS7 lysate expressing mutant human TOR1A
[3] = small molecules captured by biotinylated probe aFGF2 – biochemical, small-molecule microarray, fluorescence 635/667, stem cell growth factor project, primary screen (AID 1067); conditions: higher = more signal;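 note: measures binding of biotinylated aFGF2 protein to printed compounds on slides; z-score merges feature fluorescence and signal-to-noise across triplicate slides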
[4] = small molecules captured by biotinylated probe aFGF10 – biochemical, small-molecule microarray, fluorescence 635/667, stem cell growth factor project, primary screen (AID 1071); conditions: higher = more signal;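 note: score merges 667 nm spot intensity and signal to noise from triplicate slides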
[5] = target: Neurogenic locus notch homolog protein 2 (Homo sapiens) (UniProt Q04721); test: small molecules binding Notch2 protein – biochemical, small-molecule microarray, 635 nm fluorescence, stem cell growth factors, primary screen (AID 1073); conditions: higher = more signal
[6] = target: Pro-neuregulin-1, membrane-bound isoform (Homo sapiens) (UniProt Q02297); test: small molecules binding neuregulin-1 protein – biochemical, small-molecule microarray, fluorescence 635/667, psychiatric disease protein project, primary screen (AID 1075); conditions: NRG1 binding, 635 nm fluorescence, higher = more signal;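 note: score combines 667 nm spot fluorescence with signal to noise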
Sequence of Pro-neuregulin-1, membrane-bound isoform (Homo sapiens) (Q02297 whole entry, looked up, the tested form may be a part, canonical isoform): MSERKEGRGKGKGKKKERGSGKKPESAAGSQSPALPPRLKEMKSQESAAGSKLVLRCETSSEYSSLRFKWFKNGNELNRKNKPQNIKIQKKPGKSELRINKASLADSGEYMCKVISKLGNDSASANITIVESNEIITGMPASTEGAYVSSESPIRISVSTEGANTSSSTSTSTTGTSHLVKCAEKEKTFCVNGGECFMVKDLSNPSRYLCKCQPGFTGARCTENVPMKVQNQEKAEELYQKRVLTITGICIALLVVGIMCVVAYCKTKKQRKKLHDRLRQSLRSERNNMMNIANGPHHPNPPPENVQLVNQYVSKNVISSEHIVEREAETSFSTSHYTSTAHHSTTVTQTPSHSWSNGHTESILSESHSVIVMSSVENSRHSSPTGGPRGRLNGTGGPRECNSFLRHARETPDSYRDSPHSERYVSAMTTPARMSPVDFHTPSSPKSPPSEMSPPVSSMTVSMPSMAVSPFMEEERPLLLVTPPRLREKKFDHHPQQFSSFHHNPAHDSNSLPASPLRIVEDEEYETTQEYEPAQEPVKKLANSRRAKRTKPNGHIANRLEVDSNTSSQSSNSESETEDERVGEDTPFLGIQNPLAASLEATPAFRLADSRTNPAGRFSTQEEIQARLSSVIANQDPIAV

[7] = test system: Neuregulin-1 EGF-like domain; test: small molecules binding NRG1 EGF domain – biochemical, small-molecule microarray, 635 nm fluorescence, primary screen (AID 1081); conditions: higher = more signal;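 note: binding of the protein to compounds printed on small-molecule microarray slides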
[8] = FRG1 expression reporter modulators in myotubes – cell-based, C2C12 myotubes, firefly/Renilla luciferase, luminescence, FRG1 inhibition for FSHD, primary screen (AID 1084); conditions: FRG1 promoter luciferase, higher = more signal, called active from +8 up or from −8 down
[9] = small molecules captured by biotinylated probe aFST – biochemical, small-molecule microarray, fluorescence 635/667, stem cell growth factor project, primary screen (AID 1086); conditions: higher = more signal;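 note: score merges 667 nm fluorescence with signal-to-noise of each printed compound spot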
[10] = binders of probe aHhip on microarray, primary screen, stem cell growth factor project, biochemical, small-molecule microarray, fluorescence 635/667 (AID 1087); conditions: higher = more signal;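 note: score merges spot fluorescence at 667nm with spot signal to noise ratio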
[11] = test system: PRMT1 (protein arginine N-methyltransferase 1); test: small molecules binding arginine methyltransferase PRMT1 – biochemical, small-molecule microarray, 635 nm fluorescence, primary screen (AID 1088); conditions: higher = more signal;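 note: binding of Prmt1 protein to compounds spotted on small-molecule microarray slides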
[12] = growth effects on S. cerevisiae YJM789 – YJM789 clinical isolate, OD600, 24 h, basal, primary screen (AID 1089); conditions: higher = more signal, called active from +8 up or from −8 down;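 note: growth of clinical yeast isolate S. cerevisiae YJM 789 seeded 1000 cells per well; test concentration not given here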
[13] = S. pombe growth modifiers, basal conditions – strain 972, OD600, 24 h, no modulator, primary screen (AID 1090);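 note: basal condition with compound alone and no growth modifier present; test concentration not given here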; conditions: S. pombe 972 growth, higher = more signal, called active from +8 up or from −8 down
[14] = budding yeast growth modifiers under rapamycin – strain BY4716, OD600, 96 h, primary screen (AID 1091); note: test concentration not given here; conditions: S. cerevisiae BY4716 + rapamycin, higher = more signal, called active from +8 up or from −8 down
[15] = target: Torsin-1A-interacting protein 2 (Homo sapiens) (UniProt Q8NFQ8); test: small molecules binding lysate-expressed LULL1 – cell lysate, human LULL1 lysate, 635/667 nm fluorescence, primary screen (AID 1092); conditions: small-molecule microarray, hLULL1 lysate binding, 635 nm fluorescence; higher = more signal;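 note: probe is lysate of COS7 cells overexpressing human LULL1; score merges per-feature 667 nm fluorescence with signal-to-noise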
Sequence of Torsin-1A-interacting protein 2 (Homo sapiens) (Q8NFQ8 whole entry, looked up): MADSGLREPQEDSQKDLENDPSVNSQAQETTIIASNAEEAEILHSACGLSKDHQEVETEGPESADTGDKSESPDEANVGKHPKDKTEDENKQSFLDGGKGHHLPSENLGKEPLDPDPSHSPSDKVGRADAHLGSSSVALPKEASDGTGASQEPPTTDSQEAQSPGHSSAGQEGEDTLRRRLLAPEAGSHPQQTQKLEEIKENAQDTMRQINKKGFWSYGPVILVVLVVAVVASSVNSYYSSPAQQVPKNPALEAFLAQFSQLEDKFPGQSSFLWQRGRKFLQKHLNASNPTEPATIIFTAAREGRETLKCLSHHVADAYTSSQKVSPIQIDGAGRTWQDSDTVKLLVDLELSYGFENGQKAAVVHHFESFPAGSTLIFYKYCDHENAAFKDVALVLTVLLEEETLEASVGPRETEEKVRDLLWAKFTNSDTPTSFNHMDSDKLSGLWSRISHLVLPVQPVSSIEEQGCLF

[16] = optical density change of DRC41 E. coli – strain DRC41, OD650, 24 h, E. coli filamentation project, primary screen (AID 1093);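 note: MC1000 strain lacking acrAB efflux and sulA so SOS filamentation is blocked; test concentration not given here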; conditions: E. coli DRC41 growth, higher = more signal, called active from +8 up or from −8 down
[17] = probe aLefty2 binding to arrayed compounds – biochemical, biotinylated probe, 635/667 nm fluorescence, primary screen (AID 1094); conditions: small-molecule microarray, higher = more signal;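 note: score merges spot fluorescence near 667 nm with spot signal-to-noise ratio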
[18] = test system: Noggin (protein binding on small-molecule microarray); test: small molecules binding Noggin protein – biochemical, 635/667 nm fluorescence, primary screen (AID 1095); conditions: 635 nm fluorescence, higher = more signal;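 note: score merges 667 nm feature fluorescence with signal to noise over triplicate slides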
[19] = target: Neurogenic locus notch homolog protein 3 (Homo sapiens) (UniProt Q9UM47); test: small molecules binding NOTCH3 protein – biochemical, 635/667 nm fluorescence, primary screen (AID 1096); conditions: small-molecule microarray, 635 nm fluorescence, higher = more signal
Sequence of Neurogenic locus notch homolog protein 3 (Homo sapiens) (Q9UM47 whole entry, looked up): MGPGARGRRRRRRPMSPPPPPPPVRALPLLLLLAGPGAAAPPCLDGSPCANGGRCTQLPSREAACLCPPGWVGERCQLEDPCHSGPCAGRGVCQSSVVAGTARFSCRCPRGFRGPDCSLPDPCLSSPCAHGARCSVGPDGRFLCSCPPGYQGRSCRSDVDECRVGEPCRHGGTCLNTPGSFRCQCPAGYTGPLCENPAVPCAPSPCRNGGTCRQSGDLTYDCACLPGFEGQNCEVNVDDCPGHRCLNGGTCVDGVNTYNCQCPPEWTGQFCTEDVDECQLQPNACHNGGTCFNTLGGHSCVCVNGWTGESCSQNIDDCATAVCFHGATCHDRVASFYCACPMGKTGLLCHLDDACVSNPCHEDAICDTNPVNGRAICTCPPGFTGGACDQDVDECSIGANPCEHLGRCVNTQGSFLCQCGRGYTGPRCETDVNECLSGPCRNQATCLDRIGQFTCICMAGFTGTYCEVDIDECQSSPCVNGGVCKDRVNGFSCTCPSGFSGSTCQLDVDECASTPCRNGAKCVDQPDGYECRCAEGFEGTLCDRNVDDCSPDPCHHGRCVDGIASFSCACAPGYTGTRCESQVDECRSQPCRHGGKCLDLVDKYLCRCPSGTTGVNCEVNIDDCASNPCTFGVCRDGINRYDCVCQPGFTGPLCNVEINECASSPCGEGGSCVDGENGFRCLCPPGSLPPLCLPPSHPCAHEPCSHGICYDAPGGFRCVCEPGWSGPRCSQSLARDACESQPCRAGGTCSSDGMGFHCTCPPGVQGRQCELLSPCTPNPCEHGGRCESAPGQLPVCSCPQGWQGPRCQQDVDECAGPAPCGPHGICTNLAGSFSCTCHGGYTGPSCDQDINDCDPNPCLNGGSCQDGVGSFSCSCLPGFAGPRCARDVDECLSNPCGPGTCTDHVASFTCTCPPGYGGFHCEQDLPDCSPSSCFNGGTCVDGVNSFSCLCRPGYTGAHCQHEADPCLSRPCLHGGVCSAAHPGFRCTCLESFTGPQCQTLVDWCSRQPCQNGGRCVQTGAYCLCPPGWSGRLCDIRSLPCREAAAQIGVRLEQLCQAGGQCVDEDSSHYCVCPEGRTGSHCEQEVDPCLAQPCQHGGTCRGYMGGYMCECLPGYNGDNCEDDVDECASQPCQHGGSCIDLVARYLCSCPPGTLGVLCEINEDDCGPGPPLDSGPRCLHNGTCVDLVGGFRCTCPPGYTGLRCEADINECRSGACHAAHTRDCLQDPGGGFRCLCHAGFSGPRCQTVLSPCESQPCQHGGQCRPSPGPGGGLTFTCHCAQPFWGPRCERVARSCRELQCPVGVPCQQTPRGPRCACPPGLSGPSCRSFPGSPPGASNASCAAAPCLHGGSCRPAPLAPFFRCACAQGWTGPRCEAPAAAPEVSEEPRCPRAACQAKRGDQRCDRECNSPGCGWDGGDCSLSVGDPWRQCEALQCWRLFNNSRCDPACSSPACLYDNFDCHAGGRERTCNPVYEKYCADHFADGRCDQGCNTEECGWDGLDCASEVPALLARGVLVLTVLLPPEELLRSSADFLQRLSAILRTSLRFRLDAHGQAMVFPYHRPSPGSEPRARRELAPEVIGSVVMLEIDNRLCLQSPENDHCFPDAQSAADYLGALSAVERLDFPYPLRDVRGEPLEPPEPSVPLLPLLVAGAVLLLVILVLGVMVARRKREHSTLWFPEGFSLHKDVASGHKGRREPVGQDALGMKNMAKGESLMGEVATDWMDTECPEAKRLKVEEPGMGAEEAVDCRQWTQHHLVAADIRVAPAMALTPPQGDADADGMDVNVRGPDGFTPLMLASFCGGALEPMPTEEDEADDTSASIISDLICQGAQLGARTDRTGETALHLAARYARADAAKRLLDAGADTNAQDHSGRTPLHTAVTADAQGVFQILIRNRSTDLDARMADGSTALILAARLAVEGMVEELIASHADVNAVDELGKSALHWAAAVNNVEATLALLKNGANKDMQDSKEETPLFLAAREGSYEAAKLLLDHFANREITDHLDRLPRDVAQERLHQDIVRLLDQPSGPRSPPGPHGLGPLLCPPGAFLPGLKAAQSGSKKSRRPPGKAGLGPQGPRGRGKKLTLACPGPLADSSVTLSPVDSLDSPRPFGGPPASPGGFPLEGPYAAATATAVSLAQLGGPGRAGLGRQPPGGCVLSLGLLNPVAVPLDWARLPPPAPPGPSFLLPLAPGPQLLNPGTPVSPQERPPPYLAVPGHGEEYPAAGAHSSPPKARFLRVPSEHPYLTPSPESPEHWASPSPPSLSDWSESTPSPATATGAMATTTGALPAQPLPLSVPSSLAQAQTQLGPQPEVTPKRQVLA

[20] = probe aEGFR binding to arrayed compounds – biochemical, biotinylated probe, 635/667 nm fluorescence, primary screen (AID 1097); conditions: small-molecule microarray, higher = more signal;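 note: probe is a biotinylated anti-EGFR antibody binding compounds printed on slides; score combines fluorescence near 667 nm and signal to noise of each spot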

| Compound | composite z-score [1] | composite z-score [2] | composite z-score [3] | composite z-score [4] | composite z-score [5] | composite z-score [6] | composite z-score [7] | z-score [8] | composite z-score [9] | composite z-score [10] | composite z-score [11] | z-score [12] | z-score [13] | z-score [14] | composite z-score [15] | z-score [16] | composite z-score [17] | composite z-score [18] | composite z-score [19] | composite z-score [20] |
| --- | --- | --- | --- | --- | --- | --- | --- | --- | --- | --- | --- | --- | --- | --- | --- | --- | --- | --- | --- | --- |
| O=C(NCC(O)CO)C1N=C(c2ccc(OCCCO)cc2)N(c2ccccc2)O1 (stereo not given) | -0.279 | 0.657 | 0.0073 | 0.643 | 0.575 | -0.168 | 0.462 | 3.24 (inactive) | -0.282 | 0.136 | 1.55 | -0.375 (inactive) | -0.243 (inactive) | 0.13 (inactive) | 1.8 | 0.153 (inactive) | -0.196 | 1.19 | 0.882 | -0.0531 |
| COC(=O)[C@@]1(Cc2ccc(OC)cc2)[C@H]2c3cc(C(=O)N4CCCC4)n(Cc4ccc(C(F)(F)F)nc4)c3C[C@H]2CN1C(=O)c1ccccc1 | 0.308 | 0.374 | -0.102 | 0.999 | 1.21 | 1.66 | 1.24 | 0.491 (inactive) | -0.25 | 0.388 | 0.0861 | -0.361 (inactive) | -0.138 (inactive) | -0.707 (inactive) | 1.05 | -1.1 (inactive) | 0.248 | 0.113 | 0.269 | 0.131 |
| COc1ccc(C(O)C2C=CC3C(=O)N(c4ccccc4)C(=O)C3N2Nc2ccc([N+](=O)[O-])cc2)c2ccccc12 (stereo not given) | 0.138 | 0.263 | 0.0688 | 0.852 | 1.6 | 1.75 | 1.27 | 0.337 (inactive) | 0.812 | 0.251 | 1.53 | -0.861 (inactive) | 1.68 (inactive) | 2.3 (inactive) | 3.38 | -0.824 (inactive) | 0.0798 | -0.268 | 1.07 | -0.0076 |
| COC(=O)[C@@]1(Cc2ccccc2)[C@H]2c3cc(C(=O)N(C)C)n(Cc4ccc(C(F)(F)F)nc4)c3C[C@H]2CN1C(=O)c1ccccc1 | 0.261 | 0.0724 | 0.233 | 0.699 | 1.67 | 1.9 | 1.48 | 0.0597 (inactive) | 1.74 | -0.126 | 0.644 | 1.06 (inactive) | 1.28 (inactive) | 1.67 (inactive) | 3.69 | -0.755 (inactive) | 0.348 | -0.498 | 1.03 | 0.228 |
| C=CC[C@@]1(C(=O)OC)N=C(c2ccc(OCCCO)cc2)O[C@@H]1c1ccccc1N=[N+]=[N-] | 0.172 | -0.0701 | 0.0555 | 0.256 | 1.47 | 1.49 | 1.44 | 1.54 (inactive) | 0.587 | 0.154 | 1.54 | -0.777 (inactive) | -0.713 (inactive) | 1.35 (inactive) | 3.05 | 0.643 (inactive) | 0.346 | 1.14 | 1.07 | 0.118 |
| Cc1ccc(S[C@]2(C(=O)NCc3ccccc3)CC(=O)N(Cc3ccccc3C(F)(F)F)[C@@H]2c2ccc(CO)cc2)cc1 | 0.563 | -0.355 | -0.105 | -0.659 | -1.44 | 0.642 | -1.08 | -1.92 (inactive) | -0.633 | -0.204 | 0.884 | -1.61 (inactive) | 0.447 (inactive) | -0.417 (inactive) | 1.05 | 0.837 (inactive) | -0.154 | -1.16 | -0.64 | -0.272 |
| CC(C)C(O)C1C=CC2C(=O)NC(=O)C2N1Nc1ccccn1 (stereo not given) | 0.359 | -0.103 | -0.0502 | 0.138 | 0.926 | 0.306 | 1.1 | 0.944 (inactive) | 0.547 | 0.151 | 0.522 | 1.02 (inactive) | 1.68 (inactive) | 0.56 (inactive) | 1.92 | -0.847 (inactive) | 0.0894 | -0.0878 | 0.301 | -0.109 |
| O=C1NC(=O)C2C1C=CC(C(O)c1ccc([N+](=O)[O-])cc1)N2Nc1ccccn1 (stereo not given) | 0.0895 | -0.0755 | -0.0442 | 0.0525 | 0.864 | 0.441 | 0.554 | 0.484 (inactive) | -0.16 | -0.0074 | -0.453 | -0.0716 (inactive) | 0.917 (inactive) | 0.346 (inactive) | 0.307 | -0.562 (inactive) | -0.0218 | 0.241 | -0.432 | -0.0355 |
| O=C1O[C@@H](c2ccccc2)[C@@H](c2ccccc2)N2[C@@H](c3ccc(OCCO)cc3)[C@]3(C(=O)Nc4ccc(C#CC5(O)CCCCCC5)cc43)[C@@H](C(=O)O)[C@H]12 | 0.0507 | 0.733 | -0.0579 | 0.635 | 0.456 | 1.24 | 1.07 | 0.259 (inactive) | 0.193 | 0.0176 | 1.35 | 2.79 (inactive) | -0.256 (inactive) | 0.757 (inactive) | 2.64 | 2.21 (inactive) | -0.166 | 0.674 | 0.743 | -0.0828 |
| C[N+](C)(C)CCCC[C@@H]1NC(=O)[C@@H]2C[C@H](C(=O)NCc3ccc(F)cc3)[C@H](c3ccc(O)cc3)N2C1=O | 0.315 | -0.4 | -0.148 | -0.447 | -1.3 | 1.3 | 1.38 | 0.337 (inactive) | -0.936 | -0.201 | 0.116 | 0.166 (inactive) | 0.519 (inactive) | 0.425 (inactive) | 1.76 | -0.66 (inactive) | -0.139 | 0.401 | -0.146 | -0.271 |
